Vaccinia mCherry = vaccinia inhibition (mCherry reporter). Vaccinia virus mCherry reporter infection, fluorescence. Potency, µM (titrated, usually from 36.5 µM), inactives show at the highest dose activity change, negative = inhibition, hits mostly inhibitors. hit rate 0.63% among 310,000; calls by dose curve; tested in A549 cells; further: nearly all actives have a fitted effect of over 35% in size
VACV Venus inh = inhibitors of vaccinia virus (Venus reporter); Vaccinia virus Venus reporter expression, fluorescence; Potency, µM (top dose mostly 36.5 µM), for inactives: at the top dose activity change, negative = inhibition, most hits filed as inhibitors; hit rate 0.46% among 330,000; calls by dose curve; tested in A549 cells; further: nearly all actives have a fitted effect of over 30% in size
HCV inhibitor = blocks hepatitis C virus | AID 651820 | Potency, µM (highest dose often 41.8 µM), for the others: top-dose activity change, negative = inhibition, actives largely listed as inhibitors | hit rate 3.4% among 340,000 | Huh7.5.1 HCVcc-Cre infection, luciferase reporter, 44 h; active means well fitted inhibition curve with a large enough effect; inconclusive means small, poorly fitted or top-dose-only effect, or another doubt; inactive means no such curve, though single readings can be large or run the other way
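Infectious HCV cell culture screen: compound-treated cells (1,000/well, pre-plated 4 h) are infected with HCVcc-Cre at roughly 0.5 moi and grown 44 h. Infection is quantified by luciferase signal after 15 min substrate incubation at room temperature.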
An asterisk follows results filed as active; i = inactive; ? = inconclusive; / = no result given; [ ] = dose if it differs, or a comment. Most compounds without a hit are left out; they make up all but 3.3% or so of the library. On the % scale 0 is the no-effect control and ±100 the full control effect; potency means the concentration at half of the fitted maximal effect.

SMILES	Vaccinia mCherry	VACV Venus inh	HCV inhibitor
COc1ccc(C#Cc2c(C=O)n(C)c3ccccc23)cc1	?	?	10µM*
COC(=O)C1=C(c2ccc(-c3ccccc3)c(F)c2)C[C@@H]2CC[C@H]1N2C(=O)NCCO	?	-25.4%	?
CN(CC(=O)Nc1ccc(F)c(F)c1F)C(=O)C1CCCO1 (stereo not given)	-6.0%	-18.0%	15.9%
Cc1ccc(C)c(N2N=C(C(=O)NCCN3C(=O)S/C(=C\c4cccnc4)C3=O)CCC2=O)c1	-23.7%	-15.6%	19.3%
COC(=O)c1ccc(NC(=O)c2ccc(CN3CCOCC3)cc2)cc1	-7.9%	-23.2%	?
Oc1cccc(C(Nc2nccs2)c2ccc3cccnc3c2O)c1 (stereo not given)	15.8µM*	?	?
COc1cccc(-n2cc(C(=O)NCCc3cccc(C)c3)c3ccccc3c2=O)c1	-14.9%	-13.6%	/
CCC(=O)N(CCc1ccccc1)Cc1cc2cccc(C)c2[nH]c1=O	/	/	1.5%
Cc1ccsc1-c1ccnc(-n2cccc2)n1	-0.7%	-7.2%	-13.2%
Cc1ccc(N(Cc2ccccc2)C(=O)CSC(C)C(=O)Nc2cc(C)on2)cc1 (stereo not given)	-19.5%	1.8%	/
O=S(=O)(c1ccccc1C(F)(F)F)N1CCN(c2nc(-c3ccccc3)nc3ccccc23)CC1	-13.7%	-14.0%	/
COc1ccc(CNC(=O)C2=CC(c3ccc(OC)cc3)=NS(=O)(=O)N2C)cc1	0.8%	8.2%	-11.2%
COc1ccc(-c2noc(N3CCN(c4cccc(C)c4C)CC3)n2)cc1OC	-15.2%	-11.6%	/
CS(=O)(=O)c1cccc(C(=O)Nc2cccc(S(=O)(=O)N3CCCC3)c2)c1	-9.8%	-11.0%	?
CCC(=O)Nc1cc2c(cc1C(C)=O)OCCO2	/	10.9%	?
COC(=O)C1=C(c2ccc(OC)c(OC)c2)C[C@@H]2CC[C@H]1N2C(=O)NCCOc1ccccc1Cl	?	-18.9%	-26.0%
CCCNC(=O)N1[C@H]2CC[C@@H]1C(C(=O)OC)=C(c1ccc(-c3ccccc3)c(F)c1)C2	?	?	7.94µM*
CCSc1nnc(C(C)NS(=O)(=O)c2cccc(Cl)c2C)n1C (stereo not given)	-1.5%	0.5%	/
COc1ccc(Cn2c(-c3ccc(OC)cc3)nc3ccccc32)cc1	-6.9%	-0.2%	?
Cc1[nH]c(C)c(S(=O)(=O)NCc2ccc(OC(C)C)cc2)c1C(=O)N1CCCC1	-11.0%[7.34 µM]	-11.4%[7.34 µM]	4.7%
COc1ccc(-c2ccc3oc(-c4ccc(OC)cc4)c(C#CCO)c3c2)cc1	-26.0%	?	?
CC(=O)Nc1cccc(NC(=O)c2cccc(S(=O)(=O)N3CCN(Cc4ccccc4)CC3)c2)c1	-18.2%	-12.6%	?
COc1ccc(C2(SCC(N)C(=O)O)c3ccccc3-c3ccccc32)cc1 (stereo not given)	-15.6%	-8.6%	2.4%
CCC(C)NC(=O)c1ccc2c(c1)S(=O)(=O)c1ccccc1C2=O (stereo not given)	-15.4%	-10.5%	-29.8%
COC(=O)c1sc(NC(=O)c2ccc([N+](=O)[O-])o2)c(C#N)c1C	/	/	11.2µM*
SMILES	Vaccinia mCherry	VACV Venus inh	HCV inhibitor
Cc1ccc(S(=O)(=O)N(C)C)cc1NC(=O)C(C)N(C)Cc1sccc1C (stereo not given)	?	?	7.08µM*
COC(=O)c1c(NC(=O)c2ccc([N+](=O)[O-])o2)sc2c1CCN(C(C)C)C2	?	14.1µM*	2.82µM*
COc1ccc(NC(=O)c2[nH]c(C)c(C(C)=O)c2C)cc1Cl	-9.1%	-8.1%	?
Cn1c2ccccc2c2cc([N+](=O)[O-])ccc21	-4.6%	5.1%	?
CCC1C(=O)NCCN1Cc1ccc2c(c1)CN(Cc1ccc(OC)c(OC)c1)CCO2 (stereo not given)	-2.4%	?	/
C/C(=N\Nc1nc(N)cc(Cl)n1)c1ccc(Cl)c(Cl)c1	-20.2%	-19.5%	11.2µM*
O=C(C[C@H]1C/C=C\C[C@H](NC(=O)OCC2c3ccccc3-c3ccccc32)C(=O)OC[C@H](Cc2ccccc2)NC1=O)N[C@H](CO)Cc1ccccc1	i	-28.3%	?
CN(C)c1nc(N(C)C)nc(N(C#N)CCOc2ccccc2)n1	/	-22.2%	11.2µM*
CCCn1c(=O)c(C(=O)NCc2ccccc2Cl)c(O)c2ccccc21	i	-10.6%	12.6µM*
COc1ccc(CN(CC(=O)NCc2ccc(F)cc2)C(=O)CCC(=O)Nc2nccs2)cc1	-17.2%	-2.8%	14.1%
O=c1c2ccccc2nc(SCc2ccc(F)cc2Cl)n1CCCN1CCOCC1	/	/	10µM*
CCn1c(=O)c(C(=O)NNC(=O)c2ccccc2Cl)c(O)c2ccccc21	-22.8%	-6.5%	14.1µM*
CC(C)C[C@@H](CO)N(Cc1ccccc1)S(=O)(=O)N(Cc1ccccc1)[C@H](CO)CC(C)C	-26.9%	?	?
O=C(Nc1ccc(NC(=O)c2ccc([N+](=O)[O-])o2)cc1Cl)c1ccco1	-22.3%	-17.6%	?
